# Bioassay records deposited in PubChem BioAssay by National Center for Advancing Translational Sciences (NCATS).
# HT1080 IDH1KD tx = qHTS for induction of synthetic lethality in tumor cells producing 2HG: qHTS for the HT-1080-IDH1KD cell line; AID 686971, 2013; 360,000 tested, 2% active; Potency, µM (top dose mostly 46.1 µM), for the others: at the highest dose activity, negative = toxicity, most hits filed as cytotoxic; HT-1080 IDH1 knockdown viability, ATP luminescence, 48 h;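 also: potency is read from the fitted curve at half-maximal effect; 0% = DMSO wells and -100% = cell-free medium wells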
#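 IDH1KD HT-1080 cells, 750/well, RPMI + 5% FBS; compound pinned after 2 h settling; 48 h, 37 °C; CellTiter-Glo luminescence; % activity normalised to DMSO and no-cell wells; curves fitted, classed by r2 and efficacy.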
# DT40 TDP1 no CPT = qHTS for Inhibitors of human tyrosyl-DNA phosphodiesterase 1 (TDP1): qHTS in cells in absence of CPT; DT40 Tdp1-/- hTDP1 cells, no CPT, ATP luminescence, 48 h; Potency, µM (highest dose often 46.2 µM), inactives show at the top dose activity change, negative = growth inhibition, usual class: inhibitors; 420,000 tested, 15% active; also: potency is read from the fitted curve at half-maximal effect; nearly all actives have a fitted effect of over 55% in size
#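 Compound effects on proliferation are scored in DT40 Tdp1-/-;hTDP1 cells in the absence of CPT. ATP levels (CellTiter-Glo luminescence) are recorded after a ≥48 hr, 37 °C incubation.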
# HT1080NT lethal = qHTS for induction of synthetic lethality in tumor cells producing 2HG: qHTS for the HT-1080-NT fibrosarcoma cell line | HT-1080-NT fibrosarcoma viability, CellTiter-Glo ATP luminescence, 48 h | Potency, µM (doses to about 46.1 µM), for the others: at the top dose activity, negative = less viability, usual class: cytotoxic | 360,000 tested, 1.6% active;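 also: NT is the 2HG producing partner of a matched IDH1 knockdown line; potency is read from the fitted curve at half-maximal effect; 0% = DMSO-treated cells and -100% = media-only wells without cells; nearly all actives have a fitted effect of over 55% in size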
#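 Toxicity toward the 2HG-producing NT line was scored as %Activity, normalised to DMSO and no-cell wells, from CellTiter-Glo luminescence after 48 hours' treatment.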
# TDP1 cell CPT = qHTS for Inhibitors of human tyrosyl-DNA phosphodiesterase 1 (TDP1): qHTS in cells in presence of CPT. chicken DT40 Tdp1-/-;hTDP1 cells + 20 nM CPT, ATP luminescence, 48 h. 420,000 tested, 12% active. Potency, µM (top dose mostly 46.2 µM), for inactives: top-dose activity change, negative = growth inhibition, actives largely listed as inhibitors; also: potency is read from the fitted curve at half-maximal effect; nearly all actives have a fitted effect of over 55% in size
#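 Cell growth measured by CellTiter-Glo luminescence after a minimum 48 h, 37 C compound exposure with 20 nM CPT in Tdp1-knockout DT40 cells stably expressing hTDP1, seeded 400/well; qHTS titration format.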
# IL1B secr inh = qHTS for Inhibitors of Inflammasome Signaling: IL-1-beta AlphaLISA Primary Screen; THP-1 LPS/ATP IL-1B secretion, AlphaLISA, 16 h; active compounds read low; activity change, % at 57.5 µM; 360,000 tested, 4.7% active; AID 743279, 2014; in the data active = activity change below about -50%; inconclusive = mostly about -30% to -49%
#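 Secreted IL-1B measured by AlphaLISA bead assay after 16 h compound exposure of THP-1 cells; compounds (final up to 57.5 uM) added 1 h before LPS (250 ng/mL) and ATP (1.25 mM) stimulation; lower signal means less secretion.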
# ELG1 DNA repair = qHTS screen for small molecules that inhibit ELG1-dependent DNA repair in human embryonic kidney (HEK293T) cells expressing luciferase-tagged ELG1 | Potency, µM (top dose mostly 46.1 µM), for the others: top-dose activity change, negative = inhibition, most hits filed as inhibitors | 330,000 tested, 2.3% active | HEK293T ELG1-luciferase reporter, luminescence, 16 h; DNA damage induced by 5-fluorouridine; also: potency is read from the fitted curve at half-maximal effect; nearly all actives have a fitted effect of over 55% in size
#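 In this reporter screen, reduction of luminescence relative to DMSO vehicle indicated activity. Compounds and 5-fluorouridine were added together to 2,000 cells per well, incubated for 16 hr at 37 °C, then developed with ONE-Glo.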
# Numbers without * were called inactive; u = inconclusive; x = no result shown; ! = not confirmed by another sample. Compounds with a hit are over-represented: about 19% of the library has one in this group of screens. Unless noted, calls follow the shape of the dose curve; as a rule, active = well fitted curve in the direction sought with a large enough effect; inconclusive = small, poorly fitted or top-dose-only effect, or another doubt; inactive = no such curve, though single readings can be large; an effect the other way counts as inactive or inconclusive. Unless noted, % is scaled to controls: 0 for no effect and ±100 for the full control effect.
SMILES,HT1080 IDH1KD tx,DT40 TDP1 no CPT,HT1080NT lethal,TDP1 cell CPT,IL1B secr inh,ELG1 DNA repair
Cc1cccc(NC(=O)/C(C#N)=C/c2cccc([N+](=O)[O-])c2)n1,3%,-23%,6%,-5%,16,2%
O=C(Cc1cccs1)N(c1ccc(Br)cc1)C1C=CS(=O)(=O)C1 (configuration not stated),14%,u,13%,16µM*,15,u
Cc1c(O)c(S(=O)c2ccccc2)c(=O)n(-c2ccccc2)c1-c1ccccc1 (configuration not stated),12%,-3%,8%,u,-5,14%
O=C(CSc1nnnn1-c1ccc(C(=O)O)cc1)NC1CC1,16%,25%,19%,4%,-3,1%
CCCCCCN1C[C@H](O)[C@@H](n2cc(-c3ccc(F)cc3)nn2)C[C@@H]1c1ccccc1,u,21µM*,u,21µM*,-20,x
COc1ccc2c(c1OC)C(=O)OC2C1c2c(cc3c(c2OC)OCO3)CCN1C (configuration not stated),-20%,18µM*!,u,u,-10,-19%
CCOC(=O)c1ccc(NC(=O)CC2Sc3ncnn3C2=O)cc1 (configuration not stated),2%,6.5µM*,1%,5.8µM*,u,6%
CC(C)Cc1ccc(-c2cc3nc(NCCOc4ccccc4)ccn3n2)cc1,u,u,-17%,u,-10,x
CC[C@]12c3[nH]c4ccc(Cl)cc4c3CCN1C(=O)[C@@H](CC(=O)NCc1ccc(OC)c(OC)c1)C[C@@H]2C(=O)N1CCN(C(=O)C2CC2)CC1,-6%,16µM*,-3%,u,-1,0%
CCn1c2c(c3cc(Br)ccc31)CCC/C2=N\O,u,u,u,1%,20,x
COc1cccc(-c2cn3c(n2)sc2cc(C(=O)NCc4ccccc4F)ccc23)c1,x,16µM*,x,u,x,x
CN(C)CCn1c(NC(=O)c2ccc(Cl)cc2)nc2ccccc21,11µM*,u,u,u,-20,u
C=CCN1C(=O)c2ccc(C(=O)N(CC)CC(=O)Nc3c(F)cccc3F)cc2C1=O,6%,-2%,6%,-3%,9,u
O=C(Nc1nccs1)c1ccc(COc2ccccc2Br)o1,u,u,10µM*,u,-24,-10%
Cn1c(C(=O)NCc2cccc(F)c2)cc2cc(S(=O)(=O)N3CCCCC3)ccc21,x,23µM*,x,u,x,x
C/C(=N\NC(=O)COc1cccc(C)c1)c1ccc2ccccc2c1O,u,u,21µM*,u,72,-1%
C#CCN(C[C@H]1[C@H](OC(=O)NCc2ccccc2F)[C@H](OC(=O)NCc2ccccc2F)C[C@H]2C(=O)N(c3ccccc3)C(=O)[C@@H]12)S(=O)(=O)c1ccc(C)cc1,-1%,u,-8%,-13%,-20,x
CC(C)Oc1cc(F)ccc1-c1cc(C(=O)NCC2CCCCC2)[nH]n1,14%,u,u,-22%,-13,x
NS(=O)(=O)c1ccc(N2CCOCC2)c(C(=O)NCCCSc2ccccc2)c1,3%,u,-9%,u,9,u
CNC(=O)C1CCC(Cn2c(=O)c3sccc3n(CC(=O)N3CCCC(C)C3)c2=O)CC1 (configuration not stated),x,3%,x,-4%,x,x
Clc1cccc(N/N=C/c2ccc(N3CCOCC3)cc2)c1,13%,4%,14%,-4%,-23,u
CCC(Sc1nnc(C)n2c1cc1occc12)C(=O)Nc1ccccc1F (configuration not stated),x,26µM*,x,21µM*,x,x
CCOC(=O)c1ccccc1NC(=O)c1c(F)c(F)c(F)c(F)c1F,6%,-5%,4%,u,-69*,7%
COc1ccc(NC(=O)c2c(NC(=O)C(F)(F)F)sc3c2CCCCC3)cc1,x,18µM*,x,u,x,x
Cn1c(=O)c2c(SCC(=O)N3CCOCC3)nc(C3CCCCC3)nc2n(C)c1=O,x,x,x,x,x,-1%
SMILES,HT1080 IDH1KD tx,DT40 TDP1 no CPT,HT1080NT lethal,TDP1 cell CPT,IL1B secr inh,ELG1 DNA repair
CC12CCC(=O)N1C(C(=O)Nc1ccc(SC(F)F)cc1)CS2 (configuration not stated),-2%,-20%,-2%,u,-12,10%
Cc1cccc(NC(=O)CNC(=O)[C@H]2O[C@@H](n3ccc(=O)[nH]c3=O)[C@H](O)[C@@H]2O)c1C,11%,-19%,26%,-4%,10,x
Cc1ccccc1CN1C(=O)C(O)(CC(=O)c2ccncc2)c2ccccc21 (configuration not stated),-16%,3.3µM*,-16%,4.6µM*,41,-12%
CC(C)N1CCc2c(sc(NC(=O)CCS(=O)(=O)c3ccccc3)c2C#N)C1,1%,26µM*,-14%,u,-12,u
Cc1ccccc1C(=O)N1CCC(C(=O)NN2C(=O)NC3(CCCCC3)C2=O)CC1,-13%,18%,2%,2%,-14,7%
c1ccc(-n2c(SCc3nc(-c4cccs4)no3)nnc2-c2ccco2)cc1,13%,u,u,u,-75*,u
Ic1ccc(Nc2nc(NCCN3CCOCC3)nc(N3CCCC3)n2)cc1,x,11µM*,x,11µM*,x,x
Cn1c(C(=O)NCCc2c[nH]c3ccccc23)cc2sccc21,-1%,u,-2%,u,-20,u
Cc1ccccc1-c1cncnc1NCc1ccccc1,x,-20%,x,-7%,x,x
COc1cc(=O)n2c(c1C(=O)N(C)Cc1cscn1)CCN(C(=O)c1cccc(C)c1C)CC2,x,-8%,x,-1%,x,x
CCOC(=O)C(NC(=O)c1ccccc1)(OCc1ccc(F)cc1)C(F)(F)F (configuration not stated),-4%,18µM*,-8%,-27%,-5,8%
COc1cc2c(cc1OC)CN(C(=O)c1cccc([N+](=O)[O-])c1)CC2,7%,u,6%,26µM*,-8,-6%
CCCOC(=O)C(C)n1cnc2scc(-c3ccc(C)cc3)c2c1=O (configuration not stated),-8%,0%,-12%,u,-8,-4%
Cc1ccc(C(=O)N/N=C\c2ccc([N+](=O)[O-])o2)cn1,u,12µM*,-11%,u,u,u
O=c1/c(=C/c2ccc([N+](=O)[O-])cc2)sc2n1CCCN=2,-13%,13µM*,-14%,26µM*,u,u
